Out of some 5,500 compounds screened, about 2,000 (36%) were called active. Roughly 18% stayed inconclusive and do not appear here. Rule as the data show it: active = normalized growth mostly below about 0.91 (no sharp cut-off); inconclusive = no clear call, values can overlap the other calls; inactive = mostly above about 0.92. This is one part of the list.
Assay: chemical genetic growth profiling, strain panel (AID 1159580);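 also: tested at 20 µM; growth read once vehicle control cultures reached saturation at 30 °C; 1 = growth at the plate median or of vehicle wells; lower values mean less growth of the strain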
Conditions: growth OD

Measured: normalized growth

CC(=O)NC(C(=O)O)C(C)(C)SN=O (centres undefined)
inactive: S. cerevisiae deletion strains, locus YJR043C, strain POL32, stronger effect = lower value 0.995 | S. cerevisiae deletion strains, locus YJR075W, strain HOC1, stronger effect = lower value 1.03 | S. cerevisiae deletion strains, locus YKL009W, strain mrt4, stronger effect = lower value 0.957 | S. cerevisiae deletion strains, locus YKL068W, stronger effect = lower value 0.99 | S. cerevisiae deletion strains, locus YKL085W, strain MDH1 (second series), stronger effect = lower value 0.987 | S. cerevisiae deletion strains, locus YKL085W, strain MDH1, stronger effect = lower value 0.987 | S. cerevisiae deletion strains, locus YKL160W, strain elf1, stronger effect = lower value 0.996 | S. cerevisiae deletion strains, locus YKL190W, strain CNB1, stronger effect = lower value 1.01 | S. cerevisiae deletion strains, locus YKR001C, strain vps1, stronger effect = lower value 1 | S. cerevisiae deletion strains, locus YKR026C, strain gcn3, stronger effect = lower value 0.989 | S. cerevisiae deletion strains, locus YKR091W, strain srl3, stronger effect = lower value 0.986 | S. cerevisiae deletion strains, locus YLL001W, strain dnm1, stronger effect = lower value 1 | S. cerevisiae deletion strains, locus YLL026W, stronger effect = lower value 1 | S. cerevisiae deletion strains, locus YLL041C, strain sdh2, stronger effect = lower value 0.99 | S. cerevisiae deletion strains, locus YLR027C, strain aat2, stronger effect = lower value 1 | S. cerevisiae deletion strains, locus YLR039C, strain RIC1, stronger effect = lower value 1 | S. cerevisiae deletion strains, locus YLR058C, strain SHM2, stronger effect = lower value 1.01 | S. cerevisiae deletion strains, locus YLR102C, strain apc9, stronger effect = lower value 0.993 | S. cerevisiae deletion strains, locus YLR221C, strain rsa3, stronger effect = lower value 1 | S. cerevisiae deletion strains, locus YLR258W, strain gsy2, stronger effect = lower value 0.994 | S. cerevisiae deletion strains, locus YLR262C, strain YPT6 (second series), stronger effect = lower value 1.02 | S. cerevisiae deletion strains, locus YLR262C, strain YPT6, stronger effect = lower value 1.01 | S. cerevisiae deletion strains, locus YLR268W, strain sec22, stronger effect = lower value 1 | S. cerevisiae deletion strains, locus YLR320W, strain mms22, stronger effect = lower value 0.972 | S. cerevisiae deletion strains, locus YLR330W, strain CHS5, stronger effect = lower value 0.994 | S. cerevisiae deletion strains, locus YLR342W, strain FKS1 (second series), stronger effect = lower value 1.01 | S. cerevisiae deletion strains, locus YLR342W, strain FKS1, stronger effect = lower value 1.01 | S. cerevisiae deletion strains, locus YLR357W, strain rsc2, stronger effect = lower value 0.989 | S. cerevisiae deletion strains, locus YLR370C, strain arc18, stronger effect = lower value 0.991 | S. cerevisiae deletion strains, locus YLR371W, strain rom2, stronger effect = lower value 0.984 | S. cerevisiae deletion strains, locus YLR384C, strain iki3, stronger effect = lower value 0.974 | S. cerevisiae deletion strains, locus YLR418C, strain cdc73, stronger effect = lower value 1.06 | S. cerevisiae deletion strains, locus YML016C, strain PPZ1, stronger effect = lower value 1.01 | S. cerevisiae deletion strains, locus YML032C, strain rad52, stronger effect = lower value 0.979 | S. cerevisiae deletion strains, locus YML120C, strain ndi1, stronger effect = lower value 1 | S. cerevisiae deletion strains, locus YML124C, strain tub3, stronger effect = lower value 0.993 | S. cerevisiae deletion strains, locus YMR058W, strain fet3, stronger effect = lower value 0.993 | S. cerevisiae deletion strains, locus YMR078C, strain ctf18, stronger effect = lower value 0.982 | S. cerevisiae deletion strains, locus YMR125W, strain sto1, stronger effect = lower value 0.98 | S. cerevisiae deletion strains, locus YMR129W, stronger effect = lower value 0.993 | S. cerevisiae deletion strains, locus YMR205C, strain PFK2, stronger effect = lower value 1.01 | S. cerevisiae deletion strains, locus YMR223W, strain ubp8, stronger effect = lower value 0.995 | S. cerevisiae deletion strains, locus YMR231W, strain pep5, stronger effect = lower value 0.979 | S. cerevisiae deletion strains, locus YMR263W, strain SAP30, stronger effect = lower value 1.03 | S. cerevisiae deletion strains, locus YMR307W, strain GAS1, stronger effect = lower value 0.995 | S. cerevisiae deletion strains, locus YNL067W, strain RPL9B, stronger effect = lower value 1.02 | S. cerevisiae deletion strains, locus YNL071W, strain lat1, stronger effect = lower value 0.989 | S. cerevisiae deletion strains, locus YNL128W, strain TEP1, stronger effect = lower value 1.03 | S. cerevisiae deletion strains, locus YNL153C, strain GIM3, stronger effect = lower value 1.01 | S. cerevisiae deletion strains, locus YNL209W, strain ssb2, stronger effect = lower value 0.993 | S. cerevisiae deletion strains, locus YNL233W, strain BNI4, stronger effect = lower value 1.01 | S. cerevisiae deletion strains, locus YNL248C, strain rpa49, stronger effect = lower value 0.994 | S. cerevisiae deletion strains, locus YNL250W, strain rad50, stronger effect = lower value 0.989 | S. cerevisiae deletion strains, locus YNL271C, strain bni1, stronger effect = lower value 1 | S. cerevisiae deletion strains, locus YNL298W, strain CLA4, stronger effect = lower value 0.983 | S. cerevisiae deletion strains, locus YNL307C, strain MCK1, stronger effect = lower value 1.01 | S. cerevisiae deletion strains, locus YNL322C, strain KRE1 (second series), stronger effect = lower value 0.997 | S. cerevisiae deletion strains, locus YNL322C, strain KRE1, stronger effect = lower value 1.01 | S. cerevisiae deletion strains, locus YNR049C, strain mso1, stronger effect = lower value 0.981 | S. cerevisiae deletion strains, locus YNR052C, strain pop2, stronger effect = lower value 0.991 | S. cerevisiae deletion strains, locus YOL006C, strain TOP1, stronger effect = lower value 1.09 | S. cerevisiae deletion strains, locus YOL012C, strain htz1 0.758 | S. cerevisiae deletion strains, locus YOL147C, strain pex11, stronger effect = lower value 0.995 | S. cerevisiae deletion strains, locus YOR001W, strain rrp6, stronger effect = lower value 0.971 | S. cerevisiae deletion strains, locus YOR061W, strain CKA2, stronger effect = lower value 1.01 | S. cerevisiae deletion strains, locus YOR069W, strain VPS5, stronger effect = lower value 1 | S. cerevisiae deletion strains, locus YOR070C, strain gyp1, stronger effect = lower value 0.979 | S. cerevisiae deletion strains, locus YOR080W, strain dia2, stronger effect = lower value 0.994 | S. cerevisiae deletion strains, locus YOR083W, strain WHI5, stronger effect = lower value 1 | S. cerevisiae deletion strains, locus YOR106W, strain vam3, stronger effect = lower value 0.999 | S. cerevisiae deletion strains, locus YOR136W, strain idh2, stronger effect = lower value 0.984 | S. cerevisiae deletion strains, locus YOR144C, strain elg1, stronger effect = lower value 0.989 | S. cerevisiae deletion strains, locus YOR184W, strain ser1, stronger effect = lower value 0.978 | S. cerevisiae deletion strains, locus YOR265W, strain rbl2, stronger effect = lower value 0.991 | S. cerevisiae deletion strains, locus YOR270C, strain vph1, stronger effect = lower value 0.982 | S. cerevisiae deletion strains, locus YOR290C, strain snf2, stronger effect = lower value 0.981 | S. cerevisiae deletion strains, locus YOR316C, strain cot1, stronger effect = lower value 0.989 | S. cerevisiae deletion strains, locus YPL051W, strain arl3, stronger effect = lower value 0.987 | S. cerevisiae deletion strains, locus YPL055C, strain LGE1, stronger effect = lower value 1.04 | S. cerevisiae deletion strains, locus YPL078C, strain atp4, stronger effect = lower value 0.988 | S. cerevisiae deletion strains, locus YPL106C, strain sse1, stronger effect = lower value 0.97 | S. cerevisiae deletion strains, locus YPL240C, strain hsp82, stronger effect = lower value 0.999 | S. cerevisiae deletion strains, locus YPL241C, strain CIN2, stronger effect = lower value 1.01 | S. cerevisiae deletion strains, locus YPR119W, strain clb2, stronger effect = lower value 0.998 | S. cerevisiae deletion strains, locus YPR141C, strain kar3, stronger effect = lower value 0.995 | S. cerevisiae deletion strains, locus YPR163C, strain tif3, stronger effect = lower value 0.986 | S. cerevisiae deletion strains, locus YPR167C, strain met16, stronger effect = lower value 1 | S. cerevisiae deletion strains, strain wtn01, stronger effect = lower value 1.01 | S. cerevisiae strains, strain wild type, stronger effect = lower value 0.999
